WNV protease inh: inhibitors of WNV NS2B-NS3 protease, primary screen, biochemical, fluorogenic substrate. Genome polyprotein (West Nile virus), P06935. z-score (concentration not given with the values). fluorogenic substrate Ex360/Em465; stronger effect = lower value. 65,000 tested, 0.18% active; in the data active = z-score below about -3
D1 mod: D1 CRE-luciferase signal change, two-sided – cell-based, HEK293 D1, dopamine EC30, D1 allosteric modulator project, primary screen | D(1A) dopamine receptor (Homo sapiens), P21728 | dopamine EC30 potentiation; actives deviate in either direction | B-score at 10 µM | 58,000 tested, 5.9% active | AID 641, 2007;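 active = luminescence count or its row- and column-corrected plate score outside the 99.7% band of the plate's sample wells, on either side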
M1 antag: antagonists of rat M1 muscarinic receptor | AID 628, 2007 | CHO-M1 cells, Fluo-4 calcium, ACh EC80 antagonist mode; stronger effect = lower value | Muscarinic acetylcholine receptor M1 (Rattus norvegicus), P08482 | 64,000 tested, 3.4% active | B-score at 10 µM;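 active = calcium fluorescence response, raw or row-and-column corrected B-score, differing from the plate sample mean either way at a set confidence level, mostly lower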
Target sequence (P08482 whole entry, looked up): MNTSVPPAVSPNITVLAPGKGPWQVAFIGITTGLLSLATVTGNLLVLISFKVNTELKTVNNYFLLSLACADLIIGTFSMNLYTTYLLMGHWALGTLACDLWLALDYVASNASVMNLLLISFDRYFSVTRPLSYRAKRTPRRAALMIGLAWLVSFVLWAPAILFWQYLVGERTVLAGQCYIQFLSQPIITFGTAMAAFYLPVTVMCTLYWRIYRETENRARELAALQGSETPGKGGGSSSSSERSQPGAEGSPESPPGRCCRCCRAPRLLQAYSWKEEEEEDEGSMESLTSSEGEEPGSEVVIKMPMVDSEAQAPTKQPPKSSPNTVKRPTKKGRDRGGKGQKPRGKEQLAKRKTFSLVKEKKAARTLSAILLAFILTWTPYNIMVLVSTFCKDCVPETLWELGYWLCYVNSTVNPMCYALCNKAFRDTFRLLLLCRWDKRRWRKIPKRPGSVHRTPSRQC
mHtt clearance: clearance of mutant huntingtin inclusions, primary screen, imaging, HeLa Exon1htt(103Q)mCFP, confocal imaging; aggregate imaging; zero = plate's median compound well; inhibition, % at 1.5 µM; 47,000 tested, 0.42% active;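 active = inhibition of aggregate fluorescence above about 70%, also judged a hit by eye on the cell image, limit read from the data, passing the limit was not always enough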;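 also: cells exposed to compound for three days before fixation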
M1 ag: M1 muscarinic receptor agonists, primary screen, CHO-M1 cells, Fluo-4 calcium, agonist mode; Muscarinic acetylcholine receptor M1; Fluo-4 calcium fluorescence; stronger effect = higher value; B-score at 10 µM; 64,000 tested, 3% active;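 active = fluorescence rise, raw or as B-score row- and column-corrected plate score, outside the 99.7% band of its plate's samples, either direction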
* marks the source's active call; other numbers are inactive results; / = no result given. Only some compounds are listed: those with a hit (about 8.9% of all), similar ones and a draw of the others.

SMILES	WNV protease inh	D1 mod	M1 antag	mHtt clearance	M1 ag
CC1=CCC(Cc2nc3ccccc3o2)C1(C)C (stereo not given)	-0.48	-0.397	1.04	76.9*	0.418
N#Cc1nc(-c2cccs2)oc1NCc1ccccc1	1.12	/	0.151	30.9	-0.518
CCOC(=O)c1cc2occc2n1CC(=O)N1CCCc2ccccc21	-0.79	4.18*	-0.504	-26.3	-0.903
COc1ccc(S(=O)(=O)N(CCCN2CCCC2=O)Cc2cc3c(C)cc(C)cc3[nH]c2=O)cc1	0.11	-1.82	-0.0652	/	5.06*
Cc1cc(C)c2c(n1)nn1c(NCCCn3ccnc3)cc(C)nc21	0.27	0.923	-3.26*	/	0.257
O=C(CN1C(=O)COc2ccccc21)NCc1ccccn1	/	/	/	21.9	/
O=C(OC1CCCCC1)c1ccc2c(c1)C1C=CCC1C(C(=O)O)N2 (stereo not given)	-5.58*	/	-0.523	/	-1.09
CCN1CCN(Cc2nc3c(c(=O)n(C)c(=O)n3C)n2CCc2ccccc2)CC1	0.55	0.491	0.828	/	0.0612
O=C(c1ccco1)N1CCN(/C(=N/S(=O)(=O)c2cccs2)c2ccccc2Cl)CC1	-0.39	0.822	-0.192	/	-0.315
O=C(NC1CCCC1)c1cnn2c(C(F)(F)F)cc(-c3ccco3)nc12	-1.09	3.47	-1.32	-50.5	0.925
O=C(CN1C(=O)COc2ccccc21)N(Cc1cccnc1)Cc1ccccc1F	-0.88	-0.975	-0.137	-18.3	0.941
COCCOC(=O)C1=C(C)NC2=C(C(=O)CC(C)(C)C2)C1c1ccc(N(C)C)cc1 (stereo not given)	-0.78	-5.82*	-0.58	-104.8	-0.0343
CCC(C)Sc1nc2c(c(=O)[nH]c(=O)n2C)n1C (stereo not given)	0.23	2.52	0.248	-2.1	-0.903
COc1ccc(S(=O)(=O)Cc2ccc(C(=O)NCc3cccs3)o2)cc1	0.25	-0.861	0.46	28.0	-0.0242
Cc1sc2nc(SCC(=O)c3cc(C)n(CC4CCCO4)c3C)n(C(C)C)c(=O)c2c1C (stereo not given)	-0.84	-2.27*	-1.4	2.4	0.3
CC1CN(C2CCN(S(=O)(=O)Cc3ccccc3)CC2)CC(C)O1 (stereo not given)	0.83	0.641	0.0946	/	-1.04
CC(SC1CCCC1)C(=O)NC(C)(C#N)C(C)C (stereo not given)	0.22	-2.12*	0.0179	/	-0.173
CNc1nc(SCc2ccc(C)cc2)nc2c1CCCC2	/	/	/	13.2	/
O=C(Cc1cccs1)Nc1ccccc1C(=O)O	-0.06	-1.2	0.665	41.3	0.304
Cc1ccc(C(C(=O)NCc2ccco2)N(CCc2ccccc2)C(=O)Cn2nnc3ccccc32)o1 (stereo not given)	-0.18	-4.32*	0.409	/	0.501
COC(=O)C(NS(C)(=O)=O)(c1c(C)[nH]c2ccccc12)C(F)(F)F (stereo not given)	0.25	-0.858	0.021	-31.1	-0.861
CCn1c(=N)n(CCO)c2ccccc21	1.86	-4.09*	0.246	/	-0.201
O=c1c2ccccc2cnn1-c1nc2ccccc2s1	0.4	-4.46*	0.603	/	-0.805
CCOC(=O)N1CCN(S(=O)(=O)c2cc(Cl)ccc2Cl)CC1	0.49	0.237	0.95*	/	-0.741
CCOC(=O)/C(C#N)=C/C1=C(N2CCCC2)CC(C)(CC)OC1 (stereo not given)	/	/	/	2.6	/
SMILES	WNV protease inh	D1 mod	M1 antag	mHtt clearance	M1 ag
CCCCSc1nc2c(cnn2-c2ccc(Cl)cc2)c(=O)[nH]1	-0.58	-0.389	0.247	6.4	5.62*
Cc1ccc(-n2c(Cc3cccn3C)nnc2SCC(=O)NCc2ccc3c(c2)OCO3)cc1	0.65	1.67	1.17	/	-1.14
Nc1ccc(S(=O)(=O)Nc2ccccn2)cc1	-3.12*	-1.39	-0.0163	/	0.0355
COc1ccccc1/C=c1\sc2nc(-c3ccco3)nn2c1=O	-0.53	-0.283	0.0965	-25.9	1.47
O=C(CN1CCN(c2ncccn2)CC1)NCCC1=CCCCC1	-0.3	-0.21	0.988	/	0.1
O=c1/c(=C/c2ccccn2)sc2nc3ccccc3n12	-0.06	-3.83*	-0.487	11.6	0.252
C=CCn1c(SCc2cc(=O)n3ccsc3n2)nc2sc(C)c(C)c2c1=O	0.57	4.02*	-0.049	/	0.38
Fc1ccc(COc2ccc(/C=N/n3cnnc3)cc2)cc1	1.74	-2.79	1.39	-17.2	1.8
CCC1(CC)C(=O)C(C)(C)C(=O)OC1c1cccs1 (stereo not given)	0.17	-0.0515	-0.594	-20.3	-0.0305
Cn1c(=O)c2c(nc(SCC(=O)N3CCc4ccccc43)n2Cc2ccc(F)cc2)n(C)c1=O	/	/	/	-107.0	/
COc1ccc(C(C)N2CC34C=CC(O3)C(C(=O)O)C4C2=O)cc1 (stereo not given)	0.06	-1.12	0.325	23.8	0.48
O=C1Nc2ccccc2C12OCCCO2	0.49	0.59	0.913	/	1.52
c1cc(CNc2ccc3c(c2)OCO3)ccn1	0.14	0.379	0.374	11.4	-2.26
Cc1cc(NC(=O)c2oc3ccccc3c2C)ccc1-n1cnnn1	-5.5*	-0.922	-0.721	/	1.99
COc1ccccc1S(=O)(=O)Cc1ccc(C(=O)NCc2cccs2)o1	-0.9	-0.101	2.17*	/	0.0257
CCCn1c(=O)c2ccccc2n2c(SCCOc3ccc(C)cc3)nnc12	0.15	/	-0.0466	/	0.269
O=S1(=O)C=C(Sc2nc3cc(Cl)ccc3o2)c2ccccc21	-0.51	-2.31*	0.126	-65.1	-0.397
Cc1ccc(S(=O)(=O)Cc2ccc(C(=O)N3CCN(c4cc(C)ccc4C)CC3)o2)cc1	0.27	-0.00696	0.39	15.1	-0.444
COc1ccccc1-c1cc(C(=O)NC(C)C)no1	0.45	-3.18*	0.085	2.3	-0.00693
c1c2c(cc3sc(N4CCOCC4)nc13)OCCO2	1.92	-4.87*	-1.07	-67.7	0.138
Cc1ccc(-n2ncc3c(N4CCN(c5ccccc5)CC4)ncnc32)c(C)c1	0.67	-3.97*	-0.189	/	-0.414
CCCc1[nH][nH]c(=O)c1C(c1ccccc1)C(C#N)C#N (stereo not given)	0.07	0.00735	1.22*	9.4	0.0239
O=C(NCCc1ccc(Cl)cc1)C1CCN(S(=O)(=O)N2CCC3(CC2)OCCO3)CC1	2.1	0.0545	0.0457	-27.8	-0.522
Cn1c(=O)c(=O)n(C)c2cc(S(=O)(=O)Nc3ccc4c(c3)OCCO4)ccc21	-0.37	-5.71*	0.00825	-42.1	0.0338
Cc1cn(C2OC(COC(=O)c3ccccc3)C(OC(=O)c3ccccc3)C2OC(=O)c2ccccc2)c(=O)[nH]c1=O (stereo not given)	/	/	/	-25.3	/
SMILES	WNV protease inh	D1 mod	M1 antag	mHtt clearance	M1 ag
CCCCN1C2CCCC1CC(NC(=O)N(C(C)C)C(C)C)C2 (stereo not given)	/	/	/	-58.8	/
O=C(Nc1ccc(N2CCN(C(=O)c3ccco3)CC2)c(Cl)c1)c1c(F)c(F)c(F)c(F)c1F	-0.8	-0.443	-0.336	30.4	2.44
COc1ccccc1N1CCN(S(=O)(=O)CC23CCC(CC2=O)C3(C)C)CC1 (stereo not given)	-0.23	-0.0293	0.126	28.1	-1.21
Cc1ccc(C2C3=C(CC(C)(C)CC3=O)Nc3n[nH]c(C)c32)cc1 (stereo not given)	-0.36	1.48	0.518	/	0.145
O=C(c1ccco1)N1CCN(C(=O)c2cc(-c3ccccn3)nc3ccc(Cl)cc23)CC1	-0.11	-2.09	-0.851	-131.0	5.26*
COc1ccc(C(=O)Nc2ccc(S(=O)(=O)Nc3nccnc3OC)cc2)cc1OC	0.19	-0.311	-18.7*	33.6	25*
COc1ccc2[nH]c(C(=O)O)c(CCNC(C)=O)c2c1	-4.12*	0.202	0.408	/	-1.31

Compound activity deposited in PubChem BioAssay by several laboratories.
